In PubChem BioAssay AID651848 (The Scripps Research Institute Molecular Screening Center, 2012):
This is one part of the list. The source made the active and inactive calls. No stated cut-off is given here; in the data, active means IC50 below about 10 µM; inactive means the rest.

Assay: PG9 anti-gp120 antibody binding compounds – biochemical, TR-FRET, HIV-1 gp120 antibody, dose response (AID 651848)
Settings: TR-FRET PG9 antibody-gp120 binding inhibition

IC50, inactive:
O=C(Oc1ccccc1)Oc1ccc2c(c1)oc(=O)c1ccccc12 25.1 µM
O=C(Nc1nnc(-c2ccccc2F)s1)c1ccccc1F > 67.1 µM
COc1ccc(-c2c(C)nn3c(N4CCC(C(=O)N5CCCCC5)CC4)cc(C)nc23)cc1OC > 67 µM
CC1(C)Cc2ccccc2-c2[nH]c(=S)[nH]c(=O)c21 > 67.1 µM
COC(=O)C1=C(C)N(Cc2ccccc2C(F)(F)F)C(=NCc2ccc(OC)cc2)NC1c1cccc(C(F)(F)F)c1 (configuration not stated) > 67 µM
S=c1[nH]c2ccccc2c2ccccc12 44.6 µM
Cc1cccc(Nc2nc3c(S(=O)(=O)c4ccccc4)nnn3c3ccccc23)c1C > 67 µM
